Screening data from PubChem.
Compounds with a hit are over-represented: about 2.7% of the library has one in this group of screens.
F508del corr – correctors of CFTR F508del function in bronchial epithelial cells; CFBE cells, YFP halide quenching; stimulated with forskolin plus potentiator P3; % fluorescence drop versus neutral controls; activity (quench increase), % at 7.58 µM; actives 0.36% (n = 350,000);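 active = mean added fluorescence quench of at least 8% versus neutral control, with both replicates also reaching 8%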;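 note: cells transiently co-express mutant CFTR-F508del with the halide-sensitive YFP; corrector assay measuring rescue of mutant channel to the surface after 24 h compound exposure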
NRP1-CendR mod – NRP-1/CendR interaction modulation | O14786 | FAM-RPARPAR peptide binding to NRP-1, fluorescence polarization | inhibition, % at 25 µM | actives 0.85% (n = 360,000) | AID 602438;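 active = inhibition or corrected inhibition above about 18%, plus a signal ratio from 0.5 to 1.5, limit read from the data, passing the limit was not always enough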
Target sequence (O14786 whole entry, looked up): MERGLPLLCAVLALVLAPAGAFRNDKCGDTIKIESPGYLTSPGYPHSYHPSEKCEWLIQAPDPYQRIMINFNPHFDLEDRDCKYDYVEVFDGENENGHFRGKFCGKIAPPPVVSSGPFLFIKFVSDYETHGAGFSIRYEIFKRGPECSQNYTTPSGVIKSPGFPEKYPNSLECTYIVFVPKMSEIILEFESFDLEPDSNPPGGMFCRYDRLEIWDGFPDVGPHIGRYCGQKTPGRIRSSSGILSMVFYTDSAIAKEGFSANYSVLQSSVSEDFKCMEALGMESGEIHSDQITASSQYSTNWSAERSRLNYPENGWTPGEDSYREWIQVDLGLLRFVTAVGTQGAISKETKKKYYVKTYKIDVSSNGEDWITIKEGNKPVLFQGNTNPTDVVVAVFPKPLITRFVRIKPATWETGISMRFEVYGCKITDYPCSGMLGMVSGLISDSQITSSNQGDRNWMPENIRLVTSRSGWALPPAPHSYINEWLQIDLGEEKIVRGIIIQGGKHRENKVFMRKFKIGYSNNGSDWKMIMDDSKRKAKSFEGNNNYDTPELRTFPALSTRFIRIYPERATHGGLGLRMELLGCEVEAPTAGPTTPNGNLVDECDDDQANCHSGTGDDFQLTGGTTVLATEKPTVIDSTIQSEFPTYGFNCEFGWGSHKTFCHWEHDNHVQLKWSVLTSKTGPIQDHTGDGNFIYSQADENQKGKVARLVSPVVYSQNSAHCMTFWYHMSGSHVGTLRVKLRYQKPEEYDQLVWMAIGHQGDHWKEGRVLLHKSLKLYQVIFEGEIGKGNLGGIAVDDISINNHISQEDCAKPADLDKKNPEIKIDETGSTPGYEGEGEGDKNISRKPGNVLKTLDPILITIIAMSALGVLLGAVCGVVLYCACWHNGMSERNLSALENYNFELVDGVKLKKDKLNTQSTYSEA
ATG4B inh – inhibitors of human ATG4B cysteine protease. Q9Y4P1. ATG4B cleavage of LC3-PLA2, NBD-HPC fluorescence, 1 h. inhibition, % at 8.33 µM. actives 0.51% (n = 340,000). AID 504462; in the data active = inhibition above about 40%
MPTP block – inhibitors of mitochondrial permeability transition pore; isolated mouse mitochondria, Ca2+ swelling absorbance, 30 min; inhibition, % at 10 µM; actives 1.4% (n = 360,000);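 active = inhibition of 50% or more, scaled per plate between neutral and stimulator controls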
SKN-1 block – C. elegans SKN-1 inhibition. C. elegans VP596 Pgst-4::GFP/RFP ratio, acrylamide-induced, 24 h. inhibition, % at 21.8 µM. actives 0.49% (n = 360,000);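 active = interference check ratio from 0.5 to 1.5 plus GFP to RFP signal ratio inhibition reaching or exceeding a fixed threshold, cut at about 30% in these data, passing the limit was not always enough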
Of the large screens only hits and unclear results are named; the others gave an inactive call.

Clc1ccc(OCc2noc(-c3ccsc3)n2)c(Cl)c1	SKN-1 block 74.2
COCC(=O)N1CCC2(CC1)CN(Cc1ccccn1)[C@H](CO)c1[nH]c3cc(OC)ccc3c12	none (no result: NRP1-CendR mod, ATG4B inh, MPTP block, SKN-1 block)
C[C@H]1CN([C@@H](C)CO)S(=O)(=O)c2ccc(C#Cc3ccncc3)cc2O[C@H]1CN(C)C(=O)c1ccncc1	none (no result: NRP1-CendR mod, ATG4B inh, MPTP block, SKN-1 block)
O=C(N[C@@H](Cc1cccnc1)C(=O)N1CCC[C@H]1C(=O)NC1CCCC1)C1CC1	none (no result: NRP1-CendR mod, ATG4B inh, MPTP block, SKN-1 block)
OCc1cn(-c2ccccc2)nc1-c1ccc(-c2nn(-c3ccccc3)cc2CO)cc1	none (no result: F508del corr)
CCc1nc(SCC(=O)c2ccc3c(c2)OCCO3)c2ccccc2n1	none (no result: F508del corr)
COCCn1cc(C(=O)NCc2cccs2)c2c3ccccc3n(C)c2c1=O	SKN-1 block 41 (no result: F508del corr)
COc1ccc(S(=O)(=O)N(C)C[C@H]2OCCCC[C@H](C)Oc3ccc(NS(=O)(=O)c4ccc(C)cc4)cc3C(=O)N([C@H](C)CO)C[C@H]2C)cc1	none (no result: NRP1-CendR mod, ATG4B inh, MPTP block, SKN-1 block)
O=C(CCCCCN1C(=O)c2ccccc2C1=O)NC1CCCC1	NRP1-CendR mod 24 (no result: F508del corr)
N#CC(C(=O)Nc1cccc(Cl)c1)=C1Nc2ccccc2N1	none (no result: F508del corr)
C[C@@H]1CCCCO[C@H](CN(C)S(C)(=O)=O)[C@@H](C)CN([C@H](C)CO)C(=O)c2cc(NC(=O)c3ccncc3)ccc2O1	none (no result: NRP1-CendR mod, ATG4B inh, MPTP block, SKN-1 block)
COc1ccc(OC)c(-c2nnc3n2N=C(c2ccc(OC)c(OC4CCCC4)c2)CS3)c1	none
C=CC[C@@H](CC(=O)N(CCO)Cc1ccccc1)C(=O)N[C@H](COC(=O)[C@H](CC=C)CC(=O)OC(C)(C)C)Cc1c[nH]c2ccccc12	F508del corr 8.5
CCN1CCN(c2nc3c(c(=O)[nH]c(=O)n3C)n2Cc2ccccc2F)CC1	NRP1-CendR mod 30
COCC(=O)Nc1ccc2c(c1)OC[C@@H](C)N(C(=O)c1ccccc1)C[C@H](C)[C@H](OC)CN(C)C2=O	none (no result: NRP1-CendR mod, ATG4B inh, MPTP block, SKN-1 block)
O=C(O)c1cc(-c2cccc3ccccc23)nc2ccccc12	SKN-1 block 37
CN1CCN(C(=O)c2ccccc2N(Cc2ccccc2)S(C)(=O)=O)CC1	SKN-1 block 40.3 (no result: F508del corr)
COc1ccccc1/C=C/C=N/NC(=O)CCn1cnc2ccccc21	F508del corr 12.7
Cc1cccc(S(=O)(=O)N2C[C@H]3[C@@H](c4ccccc42)[C@H](CO)N3CC2CCCC2)c1	F508del corr 13.8 (no result: NRP1-CendR mod, ATG4B inh, MPTP block, SKN-1 block)
C/C(=N\Nc1ccc(Cl)c(C(=O)O)c1)c1ccc(Br)s1	SKN-1 block 44
CC(C)[C@H](CO)Nc1nc(NCc2ccc(S(N)(=O)=O)cc2)c2ncn(C(C)C)c2n1	none
N#CC(C#N)=C1C=C2C=C(N3CCCCCC3)CCC2CC1 (stereo not drawn)	F508del corr 67
COc1ccccc1Nc1nc(C)cc(C)n1	none
N[C@@H](Cc1ccc(O)cc1)c1nnc([C@H](CO)NC(=O)C2CCNCC2)o1	NRP1-CendR mod 22
COc1ccc2c3c(n(C)c2c1)[C@H](CO)NCC31CCN(Cc2cc(F)ccc2F)CC1	none (no result: NRP1-CendR mod, ATG4B inh, MPTP block, SKN-1 block)
Cc1ccc(S(=O)(=O)N(C)C[C@@H]2OCCCC[C@@H](C)Oc3ccc(NC(=O)NC(C)C)cc3C(=O)N([C@H](C)CO)C[C@H]2C)cc1	none (no result: NRP1-CendR mod, ATG4B inh, MPTP block, SKN-1 block)
Cc1ccc(NC(=O)CSc2nnc(-c3ccc(S(=O)(=O)N4CCCC4)cc3)o2)cc1C	NRP1-CendR mod 26 (no result: F508del corr)
CCCOc1ccc(OCC(=O)c2[nH]c(C)c(C(C)=O)c2C)cc1	NRP1-CendR mod 41
O=C(Nc1ccc(N2CCCCC2)cc1)c1ccc2ccccc2n1	SKN-1 block 69
Cc1noc(NC(=O)c2ccccc2Cl)c1C#N	none (no result: F508del corr)
COC(=O)c1ccc(C2/C(=C(\O)c3cccc(OC)c3)C(=O)C(=O)N2CCCN(C)C)cc1 (stereo not drawn)	none (no result: F508del corr)
CCC(=O)Nc1ccc2c(c1)C(=O)N(C)[C@@H]1CC[C@@H](CC(=O)N[C@@H](C)c3ccccc3)O[C@H]1CO2	none (no result: NRP1-CendR mod, ATG4B inh, MPTP block, SKN-1 block)
CC1=C(C(=O)N(C)C)CC(CC(=O)NCc2cccc3ccccc23)C(=O)N1CCCN1CCCC1=O (stereo not drawn)	F508del corr 8.3 (no result: ATG4B inh)
CN(C)CC(=O)Nc1ccc2c(c1)[C@H]1C[C@H](CC(=O)NCc3cccnc3)O[C@H](CO)[C@H]1O2	none (no result: NRP1-CendR mod, ATG4B inh, MPTP block, SKN-1 block)
O=C(CNC(=O)c1ccc(Br)cc1)NCC(=O)OCC(=O)c1ccc(F)cc1	NRP1-CendR mod 26
CC1(C(=O)NCc2cccs2)Cc2c(-c3ccc4c(c3)OCO4)ccnc2O1 (stereo not drawn)	F508del corr 9.5 (no result: ATG4B inh)
CCOC(=O)Nc1cccc2c1-c1ccc([N+](=O)[O-])cc1C2=O	SKN-1 block 40
CCCNC(=O)[C@@H]1[C@@H](CO)[C@@H]2Cn3c(ccc(C4=CCCC4)c3=O)[C@H]1N2C(C)=O	none (no result: NRP1-CendR mod, ATG4B inh, MPTP block, SKN-1 block)
N/C(=N\OC(=O)c1ccccc1Cl)c1ccccc1	SKN-1 block 61 (no result: F508del corr)
COc1ccc(S(=O)(=O)N(C)C[C@H]2Oc3ccc(N(C)C)cc3CC(=O)N([C@@H](C)CO)C[C@H]2C)cc1	none (no result: NRP1-CendR mod, ATG4B inh, MPTP block, SKN-1 block)
